Here are results for 30 molecules from ChEMBL document CHEMBL4513216, “Probing the Open Global Health Chemical Diversity Library for Multistage-Active Starting Points for Next-Generation Antimalarials” (ACS Infect Dis, 2020).

Molecules are shown by their SMILES. Hit rate of the full screen: of about 69,000 compounds, about 8,600 (12%) showed an effect of 50% or more. The sample holds strong results, similar compounds and a random draw of the others, so the mix is not that of the screen.

This assay deals with Plasmodium berghei. Nature of the assay: Screen against P. berghei liver stage (PbLuc), transformed with Luciferase, at 10uM. The class given is functional, HepG2. Particulars: tested at 10 uM.
With `CCCOc1ccccc1CN[C@@H]1CCC[C@H]1Cc1cc(C)no1`, the INHIBITION came to 54.5%.

On to `CN(Cc1nnc(C2CCC2)o1)C(C(N)=O)c1cccc(F)c1` (stereo not given), for which the INHIBITION is given as 12.7%.

With `Cc1cc(C)n2ncc(CN3CCC(Cn4cc(CO)nn4)CC3)c2n1`, the INHIBITION came to 20.1%.

On to `O=C(C1CCCO1)N1CCc2onc(-c3ccc(Cl)cc3)c2C1` (stereo not given), for which the INHIBITION is on record as 59.1%.

On to `COc1cc(C(=O)NCCS(=O)(=O)N(C)C)c2ccccc2n1`, for which the INHIBITION came out at 52.9%.

Regarding `CCc1noc(CNc2cc(F)ccc2OCC2CCCO2)n1` (stereo not given), the INHIBITION is 1.81%.

With `Cc1nc(CN2C[C@@H]3CN(C(=O)c4ccoc4C)C[C@@H]3C2)cs1`, the INHIBITION was 1.48%.

For the molecule `CN(C(=O)Cn1nc(-c2ccccc2Cl)ccc1=O)C1CCS(=O)(=O)C1` (stereo not given), the INHIBITION is recorded as 48.1%.

Regarding `CN(C)C(=O)COCc1cncc2c1CCN(Cc1ccccn1)C2`, the INHIBITION worked out at -11%.

As to `COc1cn(CC(=O)N2CCN(c3ccc(Cl)cc3)CC2)c(C)cc1=O`, the INHIBITION is 28.3%.

In the case of `CCS(=O)(=O)N1CCc2c(cccc2NCc2nc(C)c(C)o2)C1`, the INHIBITION was found to be 52.6%.

For the molecule `CC(CNS(N)(=O)=O)Oc1cccc(Cl)c1` (stereo not given), the INHIBITION is reported as 14.9%.

As for `CCCN(C)C(=O)c1cc(S(=O)(=O)NCC)ccc1C`, the INHIBITION stood at 16.6%.

Turning to `CCC1CN(C(=O)c2ncccc2O)CCC(=O)N1Cc1ccccc1` (stereo not given), the INHIBITION is 7.43%.

In the case of `CN(CCOc1cccc(S(C)(=O)=O)c1)c1ccccc1`, the INHIBITION is 81.1%.

For the molecule `Cc1cnn(CCCNC(=O)CCC2CCCCN2C)c1` (stereo not given), the INHIBITION is 35.1%.

On to `COCCN1CCC2(CCC(=O)N2Cc2csc(C)n2)CC1`, for which the INHIBITION was -45.8%.

Take `Cn1cc(NC(=O)Nc2cccc3cccnc23)ccc1=O`: the INHIBITION was determined as 37.9%.

On to `CCCc1nc(C)c(C(=O)NCCn2ccnc2)s1`, for which the INHIBITION came to 51%.

As for `Cc1noc(C)c1CNC(=O)Nc1ccc(N2CCSCC2)cc1`, the INHIBITION turned out to be 7.93%.

In the case of `Cc1nc(C2CCCN2CC(=O)NCCc2ccc(Cl)cc2)no1` (stereo not given), the INHIBITION is recorded as 44.1%.

Take `CCCN1CCC(CC(=O)NCc2cc(C)nn2C)CC1`: the INHIBITION turned out to be 22.3%.

As to `Cc1cc2ccccc2n1CCC(=O)N1CCCC2(CC1)CNC(=O)O2` (stereo not given), the INHIBITION came to 65.7%.

Regarding `Cc1cc(C)c(CNC(=O)NCC(O)c2ccccc2)c(=O)[nH]1` (stereo not given), the INHIBITION worked out at 15.5%.

On to `O=C(O)C1c2nc[nH]c2CCN1Cc1ccccc1-c1ccccc1` (stereo not given), for which the INHIBITION is 12.7%.

For the molecule `CC(C)N1CCC2(CC1)C(=O)N(CCN(C)C)c1ccccc12`, the INHIBITION is recorded as 49.4%.

`O=C(NCc1cccs1)c1nc2c(o1)CN(CC1CC1)C2`: the INHIBITION was found to be -31.4%.

On to `COCC1c2nnn(C)c2CCN1C(=O)COc1ccccc1C` (stereo not given), for which the INHIBITION is 22.2%.

As to `CSc1cccc(CN2CCn3nc(CNC(C)=O)cc3C2)c1`, the INHIBITION was 8.38%.

As for `COc1ccc2[nH]cc(C3CCN(CCC(N)=O)CC3)c2c1`, the INHIBITION is on record as 36.6%.
